M1 PAM – human M1 muscarinic receptor positive allosteric modulators, primary screen, CHO-K1 cells, Fluo-8 calcium fluorescence, 1536-well | CHO-K1 hM1, ACh EC20; 0% = ACh EC20, 100% = maximal ACh | activation, % at 3 µM | 360,000 compounds, 0.088% hits | AID 588819, 2011; in the data active means activation above about 19%, passing the limit was not always enough
Target sequence (P11229 whole entry, looked up): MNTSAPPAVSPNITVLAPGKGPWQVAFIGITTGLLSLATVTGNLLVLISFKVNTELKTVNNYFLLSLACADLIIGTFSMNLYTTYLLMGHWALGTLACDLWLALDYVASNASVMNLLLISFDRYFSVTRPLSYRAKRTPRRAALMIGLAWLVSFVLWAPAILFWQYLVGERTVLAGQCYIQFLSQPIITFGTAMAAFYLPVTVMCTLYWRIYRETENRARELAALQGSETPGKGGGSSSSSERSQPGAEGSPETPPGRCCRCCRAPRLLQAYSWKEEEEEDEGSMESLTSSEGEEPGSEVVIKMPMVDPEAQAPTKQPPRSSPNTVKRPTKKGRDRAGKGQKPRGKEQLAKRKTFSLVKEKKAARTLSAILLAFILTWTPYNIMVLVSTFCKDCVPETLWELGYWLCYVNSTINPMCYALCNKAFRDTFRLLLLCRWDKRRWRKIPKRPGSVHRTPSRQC
CHO-K1 Ca antag – nonselective inhibitor or artifact in parental CHO-K1 cells | ATP-induced calcium, Fluo-8 fluorescence | inhibition, % at 3 µM | 360,000 compounds, 0.6% hits;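 active means inhibition above a per-plate cutoff, the plate's mean sample inhibition plus 3 SD, cut at about 24% in these data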;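 further: 0% = DMSO plus EC80 ATP and 100% = DMSO alone without ATP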
CHRM1 antagonist – human M1 muscarinic receptor antagonists, primary screen, CHO-K1 cells, Fluo-8 calcium fluorescence, 1536-well. inhibition, % at 3 µM. 360,000 compounds, 1.3% hits. CHO-K1 hM1, ACh EC80 antagonist. Muscarinic acetylcholine receptor M1 (Homo sapiens), P11229;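 active means percent inhibition above its own plate's cutoff, namely the mean of that plate's compound wells plus 3 SD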;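 further: peak over basal fluorescence ratio during 140 s after agonist addition; 0% = ACh EC80 plus DMSO and 100% = DMSO alone without agonist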
M1 ag – human M1 muscarinic receptor agonists, primary screen, Fluo-8 calcium fluorescence, CHO-K1 cells, HTS; Muscarinic acetylcholine receptor M1 (Homo sapiens), P11229; CHO-K1 hM1, agonist mode; 0% DMSO, 100% acetylcholine EC100; activation, % at 3 µM; AID 588814, 2011; 360,000 compounds, 0.33% hits;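 active means activation above the run's mean compound activation plus 3 SD, cut at about 16% in these data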;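 further: peak over basal fluorescence ratio within a 140 s kinetic read after compound addition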
M1 ag parental – counter-screen for M1 agonists: effect in parental CHO-K1 cells | Fluo-8 calcium fluorescence; scaled to maximal ATP response, vehicle zero | activation, % at 3 µM | 360,000 compounds, 0.48% hits | AID 602248, 2012; in the data active means activation above about 15%;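 further: untransfected CHO-K1 host cells lacking M1 receptor as counterscreen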
M1 PAM parental – nonselective calcium activators in parental CHO-K1 cells, primary screen, counter-screen for M1 PAM project, cell-based, Fluo-8 calcium fluorescence, full deck, 1536-well; ATP EC20; 0% at ATP EC20, 100% at ATP max; activation, % at 3 µM; 360,000 compounds, 0.02% hits; AID 602247, 2012;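 active means activation above the run cutoff, the mean activation of all test compounds plus 3 SD, cut at about 40% in these data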;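 further: peak over basal fluorescence ratio in a 140 s read after ATP addition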
The depositor's hits bear a star; . = no result given; + = active, no number. Only some compounds are listed: those with a hit (about 2.3% of all), similar ones and a draw of the others.

SMILES	M1 PAM	CHO-K1 Ca antag	CHRM1 antagonist	M1 ag	M1 ag parental	M1 PAM parental
O/N=C1/C2C3C(Br)C4C5CC(C1C53)C24 (stereo not drawn)	-2	5	-1	-5	0	-6
O=C(Nc1cccc(Cl)c1)c1cccc(N2C(=O)C3CC=CCC3C2=O)c1 (stereo not drawn)	-6	-2	9	4	17*	6
CN1CCN(C(=O)c2ccccc2NC(=O)c2cccs2)CC1	-15	6	+	-2	0	-4
COc1ccc(/C=N/NC(=O)c2nc(-c3ccccc3)cc(-c3ccccc3)n2)cc1	0	8	13	-2	1	2
CCCOC1CCCN(Cc2nc(-c3cnccn3)no2)C1 (stereo not drawn)	-2	-6	4	0	0	-9
O=C1NCCN1CCNc1nc(NCc2ccccc2)nc2ccsc12	-33	27*	70*	47*	32*	-13
Brc1ccc2ncnc(Nc3cccc4ccccc34)c2c1	2	-12	-5	12	19*	12
COc1ccccc1C(C)NC(=O)c1cc(=O)[nH]c2ccccc12 (stereo not drawn)	-1	-12	13	-6	0	10
Cc1cc(NC(=O)C2CC(=O)N(c3cccc(Cl)c3)C2)no1 (stereo not drawn)	2	3	-5	-5	16*	9
O=C1C(Br)=C(c2ccccc2)C(c2ccccc2)=C1c1ccccc1	-13	16	26	-2	0	-20
CCOC(=O)CSc1nnc2cc(C)c3ccccc3n12	19*	-3	-13	-4	0	8
C[C@H](NC(=O)c1ccccc1)C(=O)OCC(=O)Nc1ccc(Cl)cn1	-5	12	-5	-2	0	8
Cc1c(NC(=O)Nc2ccccc2)c(=O)n(-c2ccccc2)n1C	-6	-9	15	-4	0	6
CCc1nc2ccc(C(=O)N(C)Cc3ccco3)cn2c1N(CC)C(=O)NCCc1ccccc1	4	-2	-5	-3	0	-11
CCCCNC(=O)Cc1coc2ccc3ccccc3c12	10	27*	1	-1	0	-4
O=C(NCc1cccnc1)c1ccc(S(=O)(=O)N2CCCCC2)cc1	7	-20	-15	-7	3	19
COc1cc(CCC(=O)Nc2c(C(=O)N3CCN(c4ccccc4)CC3)oc3ccccc23)on1	-2	-10	9	-3	2	-7
O=C(Oc1cccc(C(=S)N2CCOCC2)c1)c1cccc([N+](=O)[O-])c1	2	-8	-1	-9	2	24
O=C(CN1CCCCC1)N1c2ccccc2Oc2ccccc21	-22	-6	75*	-5	2	24
Cc1cc(NC(=O)Nc2ccc(Cl)c(Cl)c2)no1	-1	13	9	3	7	-14
CC1CSC(N(C(=O)c2ccc(S(C)(=O)=O)cc2)c2ccc(Cl)cc2)=N1 (stereo not drawn)	-1	-4	-2	-1	16*	9
CCOC(=O)[C@@H](C)N(C(=O)OC(C)(C)C)S(=O)(=O)N(Cc1ccccc1)[C@H](C(=O)OC)C(C)C	-1	-8	-2	-8	0	5
Cc1ccc(/C=C2/NC(=O)N(Cc3ccccc3)C2=O)s1	-7	27*	11	-1	2	-8
O=C(NCc1cccnc1)C(=O)NCC1OCCN1S(=O)(=O)c1ccccc1 (stereo not drawn)	-9	-2	11	-6	0	9
CC1CCCN(CC(=O)Nc2cc(S(=O)(=O)N3CCOCC3)ccc2N2CCCC2)C1 (stereo not drawn)	-21	-7	38*	-8	0	-2
SMILES	M1 PAM	CHO-K1 Ca antag	CHRM1 antagonist	M1 ag	M1 ag parental	M1 PAM parental
CCCCNC(=O)C1(C)CCC(=O)N1C1CC1 (stereo not drawn)	5	-3	-2	-1	1	23
COc1ccc(-c2n[nH]c(=S)n2-c2ccc3c(c2)OCCO3)cc1	5	-5	-5	-5	0	15
COc1ccc2[nH]c3c(NCCC4=CCCCC4)ncnc3c2c1	-9	14	23	0	15*	-12
Cc1ccc(Nc2nc(NCc3cccs3)nc3ccsc23)c(C)c1	-15	8	13	6	7	8
NC(=S)NNC(=O)C12CC3CC(CC(C3)C1)C2	-6	8	23*	29*	19*	-6
CCOc1ccc(S(=O)(=O)Nc2ccc(C(=O)N3CC(C)OC(C)C3)cc2)cc1 (stereo not drawn)	-12	4	14	33*	17*	-20
COC(CNC(=O)C1CCCN(S(=O)(=O)c2c(C)noc2/C=C/c2cccs2)C1)OC (stereo not drawn)	6	-2	3	-2	15*	12
CCOC(=O)c1cc(-c2ccccc2)n(CC(=O)N2CCCC2)c1C	1	4	2	-1	2	9
O=C(c1ccccc1)c1ccc(O)cc1O	9	-3	-10	9	16*	2
Cc1c(C(=O)N2CCCC2)sc(NC(=O)c2ccc(Cl)cc2)c1C#N	8	24*	-3	-1	0	-8
CCOc1ccc(/C=C2\CCCc3c2nc2ccccc2c3C(=O)O)cc1OC	-6	11	7	53*	45*	7
CCOc1ccc(NC(=O)NCCCn2c(C)nc3cc(C)c(C)cc32)cc1	-21	-10	46*	-3	1	4
O=C1CSC(c2ccccc2Br)N1c1ccc(Cl)cn1 (stereo not drawn)	-22	-2	59*	-6	1	18
Cc1cccc(NS(=O)(=O)c2ccc(C(=O)N3CCCCCC3)cc2)c1C	-6	-1	6	7	12	1
CC1=C(C(=O)OCCNC(=O)c2ccccc2O)C(c2ccccc2[N+](=O)[O-])C(C(=O)OCC2CCCO2)=C(C)N1 (stereo not drawn)	-3	10	2	-9	2	3
CC(=O)N1CCc2cc(S(=O)(=O)NC3CCCc4ccccc43)ccc21 (stereo not drawn)	-10	34*	23	3	5	-8
COc1ccccc1C1CCN(C(=O)c2ccc(C(C)(C)C)cc2)CC1	4	-26	-15	-6	0	15
Cc1cc(N2CCCCCC2)nc2ccccc12	-20	-15	35*	-7	1	19
